# Measured values: the supplement of paper PMC10498489
# Among all 2,300 compounds or so, about 330 (14%) showed activity. Not all results are given here. Values without a mark were called inactive.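 How the source made its calls: active = median modified Z-score above 1.96; inactive = 1.96 or below.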
# Test system: HepG2 Srxn1-GFP reporter cells (+30 nM CDDO-Me)
# Assay: Srxn1-GFP intensity median modified Z-score relative to plate median; higher = stronger NRF2 / oxidative stress reporter activation, active = hit call of the paper
# Settings: 10 µM; exposure time: 24h
# Method in brief: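 Compound at 10 μM was applied with an NRF2 activator at 30 nM to HepG2 Srxn1-GFP BAC reporter cells for 24 h, in DMSO at no more than 0.1%, using three replicate 96-well plates seeded at 20,000 cells per well. Fixed, Hoechst-stained cells were imaged confocally and cytoplasmic GFP was scored for each cell, with images under 100 cells left out. The figure reported is the replicate median of the per-plate modified Z-score of GFP intensity. Scaling relied on 1.4826 × median absolute deviation.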
row,Structure (SMILES),Srxn1-GFP intensity median modified Z-score
1,O=C(O)[C@H](O)[C@@H](O)[C@H](O)[C@H](O)CO [euspeclibcmpd2450],0.571
2,N=C(N)N=C(N)N1CCOCC1 [euspeclibcmpd1191],-0.583
3,CC1(C)CC2C(=O)CCC3OC3(C)CCC21 (stereo not drawn) [euspeclibcmpd2011],-0.362
4,Cc1onc(-c2c(Cl)cccc2Cl)c1C(=O)NC1C(=O)N2C1SC(C)(C)C2C(=O)O (centres undefined) [euspeclibcmpd2174],-0.262
5,CCC(C)[C@H]1O[C@]2(CC[C@@H]1C)C[C@@H]1C[C@@H](C/C=C(\C)[C@@H](OC3C[C@H](OC)C(O[C@H]4C[C@H](OC)[C@@H](O)[C@H](C)O4)[C@H](C)O3)[C@@H](C)/C=C/C=C3\CO[C@@H]4[C@H](O)C(C)=CC(C(=O)O1)[C@]34O)O2 (some centres undefined) [euspeclibcmpd982],0.921
6,Oc1c(I)cc(I)c2cccnc12 [euspeclibcmpd2015],1.62
7,O=C(C(O)CO)C(O)CO (centres undefined) [euspeclibcmpd2280],-0.0858
8,O=P(O)(O)C(O)(Cc1cccnc1)P(=O)(O)O [euspeclibcmpd2383],-0.244
9,CCN(CC)CCNc1ccc(CO)c2sc3ccccc3c(=O)c12 [euspeclibcmpd550],13.8 (active)
10,COCCOC(=O)C1=C(C)N=C(C)C(C(=O)OC(C)C)C1c1cccc([N+](=O)[O-])c1 (centres undefined) [euspeclibcmpd585],0.492
11,COCCn1nc(C(=O)NC(C)c2cccc(Cl)c2)ccc1=O (centres undefined),1.38
12,O=C(O)CCCCC1CCSS1 (centres undefined) [euspeclibcmpd1157],0.0225
13,C[C@@H](COc1ccccc1)N[C@H](C)[C@H](O)c1ccc(O)cc1 [euspeclibcmpd167],4.4 (active)
14,O=C(c1ccccc1Nc1cccc(C(F)(F)F)c1)N1CCC1,1.38
15,CCCCCCCCCCCCCCCC(=O)OC[C@H](NC(=O)C(Cl)Cl)[C@H](O)c1ccc([N+](=O)[O-])cc1 [euspeclibcmpd52],0.231
16,OCc1cc(O)c2c(O)c3c(O)cccc3c([C@@H]3O[C@H](CO)[C@@H](O)[C@H](O)[C@H]3O)c2c1 [euspeclibcmpd1140],-0.523
17,CCN(CC)CCOC(=O)C(c1ccccc1)c1ccccc1 [euspeclibcmpd520],0.792
18,Oc1cn2c(n1)Nc1ccc(Cl)c(Cl)c1C2 [euspeclibcmpd824],-0.784
19,COC1=CC(=O)C(=O)C=C1C=CCc1ccccc1 [euspeclibcmpd1419],9.05 (active)
20,S=C=Nc1ccc(N=C=S)cc1 [euspeclibcmpd1177],20.6 (active)
21,CC(C)=CCC/C(C)=C/CC/C(C)=C/CC/C(C)=C/CC/C(C)=C/CC/C(C)=C/CC/C(C)=C/CC/C(C)=C/CC/C(C)=C/CO [euspeclibcmpd1640],-0.00439
22,COC(=O)C(NC(=O)CCCCn1cnc2c(N)ncnc21)C(C)C (centres undefined),1.19

row,Structure (SMILES),Srxn1-GFP intensity median modified Z-score
1,O=c1[nH]c(=O)n(C2C[C@H](O)[C@@H](CO)O2)cc1C(F)(F)F (some centres undefined) [euspeclibcmpd660],2.21 (active)
2,O=C(NC(Cc1cc(=O)[nH]c2ccccc12)C(=O)O)c1ccc(Cl)cc1 (centres undefined) [euspeclibcmpd1178],0.0863
3,COCCCCC(=NOCCN)c1ccc(C(F)(F)F)cc1 [euspeclibcmpd828],-0.302
4,CC(=O)O[C@]1(C(C)=O)CCC2C3=CC(C)=C4CC(=O)CCC4(C)C3CCC21C (stereo partly drawn) [euspeclibcmpd180],0.562
5,Oc1cccc(O)c1 [euspeclibcmpd262],13.8 (active)
6,CC(O)CN(CCN(CC(C)O)CC(C)O)CC(C)O (centres undefined) [euspeclibcmpd990],-0.227
7,CC=CC1=C(C(=O)O)N2C(=O)C(NC(=O)C(N)c3ccc(O)cc3)C2SC1 (stereo not drawn) [euspeclibcmpd754],0.0492
8,Cc1csc(/C(C#N)=C\C=C\c2ccccc2[N+](=O)[O-])n1,35.4 (active)
9,COC(=O)CC1C(C)(C)C(OC(C)=O)C2C(OC(C)=O)C34OC2(O)C1(C)C3CCC1(C)C4=CC(=O)OC1c1ccoc1 (centres undefined) [euspeclibcmpd1938],-0.377
10,O=C(NCCN1CCOCC1)NC(=O)c1ccc(Cl)cc1,1.77
11,CCCc1nc(C(C)(C)O)c(C(=O)OCc2oc(=O)oc2C)n1Cc1ccc(-c2ccccc2-c2nn[nH]n2)cc1 [euspeclibcmpd716],-0.529
12,C[C@@H]1O[C@@H](O[C@H]2[C@@H](Oc3cc(O)c4c(c3)O[C@H](c3ccc(O)cc3)CC4=O)O[C@H](CO)[C@@H](O)[C@@H]2O)[C@H](O)[C@H](O)[C@H]1O [euspeclibcmpd1504],-0.249
13,C=C(C)[C@@H]1CC[C@]2(C(=O)O)CC[C@]3(C)[C@H](CCC4[C@@]5(C)CC[C@H](O)C(C)(C)C5CC[C@]43C)[C@@H]12 (stereo partly drawn) [euspeclibcmpd1473],-0.366
14,N#C[C@@H]1C[C@@H]2C[C@@H]2N1C(=O)C(N)C12CC3CC(CC(O)(C3)C1)C2 (some centres undefined) [euspeclibcmpd1283],-0.27
15,O=C(O)CN(CCN(CC(=O)O)CC(=O)O)CCN(CC(=O)O)CC(=O)O [euspeclibcmpd916],-0.735
16,COC(=O)c1c(C)cc(OC(=O)c2c(C)cc(O)c(C=O)c2O)c(C)c1O [euspeclibcmpd1556],12.5 (active)
17,NNCCc1ccccc1 [euspeclibcmpd231],0.202
18,COC1=CC(/C=C/c2ccccc2)OC(=O)C1 (centres undefined) [euspeclibcmpd1481],-0.206
19,CN1C(CC(=O)c2ccccc2)CCCC1CC(O)c1ccccc1 (centres undefined) [euspeclibcmpd1050],-0.349
20,CCC(=O)O[C@H]1[C@H](O[C@@H]2[C@@H](C)[C@H](O[C@H]3C[C@@](C)(OC)[C@@H](O)[C@H](C)O3)C(C)C(=O)O[C@H](CC)[C@@](C)(O)[C@H](O)C(C)C(=O)C(C)C[C@@]2(C)O)O[C@H](C)C[C@@H]1N(C)C (some centres undefined) [euspeclibcmpd411],0.128
21,N=c1[nH]cnc2c1ncn2[C@@H]1O[C@H](COP(=O)(O)OP(=O)(O)OC[C@H]2O[C@@H]([n+]3cccc(C(N)=O)c3)[C@H](O)[C@@H]2O)[C@@H](O)[C@H]1O [euspeclibcmpd202],-0.305
22,O[C@@H]1[C@H](O)CO[C@H]1O [euspeclibcmpd1668],-0.319
